Laboratory results published in PubChem BioAssay.
Active and inactive are the calls of the source. Unless noted, how the calls were made is not given here.

How the values were obtained:
[1] = test system: Wnt5a (protein binding on small-molecule microarray); assay: small molecules binding Wnt5a protein – biophysical, small-molecule microarray, 635/667 nm fluorescence, primary screen (AID 1142); conditions: 635 nm fluorescence, higher = more signal;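 further: fluorescence read at 667 nm with signal to noise per printed feature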
[2] = ATP-based viability of Huh7 replicon cells – cell-based, CellTiter-Glo luminescence, basal, 48 h, cytotoxicity control for HCV replication inhibitor project, primary screen (AID 1143); conditions: higher = more signal, called active from +8 up or from −8 down;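 further: Huh7 hepatoma cells carrying a hepatitis C replication reporter with no stimulus; test concentration not given here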
[3] = Pseudomonas biofilm growth suppression – PAO1 strain, BacTiter-Glo luminescence, LB-PBS, primary screen (AID 1144); conditions: P. aeruginosa PAO1 biofilm, 12 h, higher = more signal
[4] = basal CRE-LacZ reporter activity in PC12 – cell-based, unstimulated, primary screen (AID 1145); conditions: no forskolin, luminescence, 4.5 h, higher = more signal, called active from +8 up or from −8 down
[5] = forskolin-driven CRE-LacZ activity in PC12 – cell-based, CRE-LacZ reporter, forskolin-stimulated, primary screen (AID 1146); conditions: luminescence, 4.5 h, higher = more signal, called active from +8 up or from −8 down;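 further: PC12 cells with 6xCRE LacZ reporter stimulated by forskolin 10 µM; beta-galactosidase reporter signal reflecting CREB driven transcription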
[6] = target: Streptavidin (Streptomyces avidinii) (UniProt P22629); assay: compounds binding control protein streptavidin – biophysical, small-molecule microarray, 635/667 nm fluorescence, artefact control for SMM compound annotation, primary screen (AID 1147); conditions: higher = more signal;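 further: signal reflects streptavidin binding to arrayed compounds as a control protein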
Chain of Streptavidin (Streptomyces avidinii) (P22629 whole entry, looked up): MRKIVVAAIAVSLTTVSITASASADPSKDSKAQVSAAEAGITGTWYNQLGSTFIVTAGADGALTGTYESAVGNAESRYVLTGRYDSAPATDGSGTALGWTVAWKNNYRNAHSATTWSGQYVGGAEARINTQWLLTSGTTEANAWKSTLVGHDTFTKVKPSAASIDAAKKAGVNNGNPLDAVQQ

[7] = probe aInhba binding on compound microarray – biochemical, small-molecule microarray, 635/667 nm fluorescence, primary screen (AID 1148); conditions: higher = more signal;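 further: score merges 667nm spot fluorescence with signal-to-noise for antibody binding to printed compounds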
Torsin-1A (Homo sapiens) [8] = target: Torsin-1A (Homo sapiens) (UniProt O14656); assay: TOR1A wild-type binding on microarray – cell lysate, small-molecule microarray, lysate, 635/667 nm, primary screen (AID 1149); conditions: COS7 hTOR1A-WT lysate, 635 nm fluorescence, higher = more signal
Chain of Torsin-1A (Homo sapiens) (O14656 whole entry, looked up): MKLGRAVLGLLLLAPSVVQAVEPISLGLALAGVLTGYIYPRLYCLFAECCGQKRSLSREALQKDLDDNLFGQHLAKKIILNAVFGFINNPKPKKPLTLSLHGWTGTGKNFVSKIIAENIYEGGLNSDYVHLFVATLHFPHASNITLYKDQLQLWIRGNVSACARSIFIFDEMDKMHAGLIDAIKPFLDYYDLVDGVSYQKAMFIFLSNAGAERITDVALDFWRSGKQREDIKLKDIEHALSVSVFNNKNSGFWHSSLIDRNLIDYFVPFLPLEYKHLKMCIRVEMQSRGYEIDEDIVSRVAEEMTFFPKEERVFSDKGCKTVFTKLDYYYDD

Torsin-1A (Homo sapiens) [9] = target: Torsin-1A (Homo sapiens) (UniProt O14656); assay: torsin A mutant lysate binding on microarrays – cell lysate, small-molecule microarray, COS7 lysate, 635/667 nm fluorescence, primary screen (AID 1150); conditions: COS7 hTOR1A mutant lysate, 635 nm fluorescence, higher = more signal;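 further: score pools 667 nm emission and signal to noise measuring lysate protein binding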
[10] = test system: Sonic hedgehog protein (Shh); assay: Sonic hedgehog microarray binding compounds – biochemical, small-molecule microarray, 635/667 nm fluorescence, primary screen (AID 1151); conditions: 635 nm fluorescence, higher = more signal;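 further: Shh protein binding to compounds spotted on small-molecule microarray slides; score combines spot fluorescence intensity with signal-to-noise across triplicate slides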
[11] = optical density shifts of acrAB sulA E. coli – strain DRC41, OD650, 48 h, E. coli filamentation inducer project, primary screen (AID 1152); conditions: higher = more signal, called active from +8 up or from −8 down;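 further: E. coli MC1000 strain DRC41 lacking acrAB efflux pump and sulA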
[12] = probe aLefty1 binding on compound microarray – biochemical, small-molecule microarray, 635/667 nm fluorescence, primary screen (AID 1153); conditions: higher = more signal;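 further: score merges spot fluorescence with signal-to-noise ratio from the scanned slide images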
[13] = plasmodial surface anion channel blockers, osmotic lysis – cell-based, P. falciparum Indochina, OD700, 1 h, primary screen (AID 1154); conditions: P. falciparum Indochina infected RBC osmotic lysis, higher = more signal, called active from +8 up or from −8 down
[14] = plasmodial surface anion channel blockers, osmotic lysis – cell-based, P. falciparum Indochina, OD700, 2 h, primary screen (AID 1155);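 further: lysis reports solute entry through the parasite surface anion channel PSAC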; conditions: P. falciparum Indochina infected erythrocytes, higher = more signal, called active from +8 up or from −8 down
[15] = changes in parasitized red cell lysis, either direction – P. falciparum Indochina, OD700, 3 h, PSAC antagonist project, primary screen (AID 1156); conditions: P. falciparum-infected erythrocytes, osmotic lysis, higher = more signal, called active from +8 up or from −8 down
[16] = plasmodial surface anion channel blockers, osmotic lysis – cell-based, P. falciparum Indochina, OD700, 18 h, primary screen (AID 1157); conditions: P. falciparum Indochina infected erythrocytes, osmotic lysis OD700, 18 h; higher = more signal, called active from +8 up or from −8 down
[17] = S6 kinase pathway phospho-S6 level changes – cell-based, A549, cytoblot, luminescence, serum-stimulated, primary screen (AID 1158); conditions: 5 h, higher = more signal;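 further: serum-stimulated A549 lung adenocarcinoma cells; signal is phosphorylated S6 detected by cytoblot immunostaining with HRP secondary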
[18] = target: NADPH oxidase 2 (Homo sapiens) (UniProt P04839); assay: compounds shifting NOX2 Amplex Red fluorescence – cell-based, HEK293-NOX2, PMA-stimulated, NOX inhibitor project, primary screen (AID 1159); conditions: 45 min, higher = more signal, called active from +8 up or from −8 down; further: test concentration not given here
Chain of NADPH oxidase 2 (Homo sapiens) (P04839 whole entry, looked up): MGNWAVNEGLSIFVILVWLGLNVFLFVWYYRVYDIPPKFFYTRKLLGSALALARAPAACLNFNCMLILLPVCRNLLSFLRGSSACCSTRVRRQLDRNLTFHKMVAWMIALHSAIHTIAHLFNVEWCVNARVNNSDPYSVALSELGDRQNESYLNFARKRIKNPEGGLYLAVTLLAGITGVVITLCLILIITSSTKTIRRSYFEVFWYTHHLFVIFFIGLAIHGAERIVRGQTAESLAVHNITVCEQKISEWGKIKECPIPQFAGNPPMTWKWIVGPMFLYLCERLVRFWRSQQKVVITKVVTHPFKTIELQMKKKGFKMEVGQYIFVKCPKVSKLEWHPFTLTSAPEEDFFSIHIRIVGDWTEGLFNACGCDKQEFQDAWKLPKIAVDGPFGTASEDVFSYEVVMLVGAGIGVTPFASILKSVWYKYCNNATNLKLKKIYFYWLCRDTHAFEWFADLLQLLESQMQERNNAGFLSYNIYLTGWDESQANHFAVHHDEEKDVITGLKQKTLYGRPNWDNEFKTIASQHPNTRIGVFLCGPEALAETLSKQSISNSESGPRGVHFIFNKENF

[19] = target: NADPH oxidase 4 (Homo sapiens) (UniProt Q9NPH5); assay: compounds shifting NOX4 Amplex Red fluorescence – cell-based, HEK293-NOX4, tetracycline-induced, NOX inhibitor project, primary screen (AID 1160); conditions: HEK293-NOX4, Amplex Red H2O2 fluorescence, 45 min; higher = more signal, called active from +8 up or from −8 down
Chain of NADPH oxidase 4 (Homo sapiens) (Q9NPH5 whole entry, looked up): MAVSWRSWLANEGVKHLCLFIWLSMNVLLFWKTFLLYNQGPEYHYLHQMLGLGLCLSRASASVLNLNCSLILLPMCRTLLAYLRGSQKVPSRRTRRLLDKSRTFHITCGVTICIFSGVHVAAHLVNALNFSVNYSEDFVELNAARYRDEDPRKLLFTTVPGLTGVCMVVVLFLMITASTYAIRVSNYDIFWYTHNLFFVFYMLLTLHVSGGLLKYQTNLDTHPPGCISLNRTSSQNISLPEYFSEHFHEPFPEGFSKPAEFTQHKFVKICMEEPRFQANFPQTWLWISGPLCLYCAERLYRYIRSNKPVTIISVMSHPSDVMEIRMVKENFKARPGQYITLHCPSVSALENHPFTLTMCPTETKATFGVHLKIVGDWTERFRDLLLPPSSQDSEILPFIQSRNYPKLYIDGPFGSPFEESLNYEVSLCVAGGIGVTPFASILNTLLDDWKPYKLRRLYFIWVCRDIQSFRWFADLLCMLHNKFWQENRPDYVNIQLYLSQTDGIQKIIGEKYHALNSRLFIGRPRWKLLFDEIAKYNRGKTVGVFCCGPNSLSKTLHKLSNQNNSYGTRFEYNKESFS

[20] = target: NADPH oxidase 5 (Homo sapiens) (UniProt Q96PH1); assay: compounds shifting NOX5 Amplex Red fluorescence – cell-based, HEK293-NOX5, NOX inhibitor project, primary screen (AID 1161); conditions: HEK293-NOX5, ionomycin, 45 min, higher = more signal
Chain of NADPH oxidase 5 (Homo sapiens) (Q96PH1 whole entry, looked up): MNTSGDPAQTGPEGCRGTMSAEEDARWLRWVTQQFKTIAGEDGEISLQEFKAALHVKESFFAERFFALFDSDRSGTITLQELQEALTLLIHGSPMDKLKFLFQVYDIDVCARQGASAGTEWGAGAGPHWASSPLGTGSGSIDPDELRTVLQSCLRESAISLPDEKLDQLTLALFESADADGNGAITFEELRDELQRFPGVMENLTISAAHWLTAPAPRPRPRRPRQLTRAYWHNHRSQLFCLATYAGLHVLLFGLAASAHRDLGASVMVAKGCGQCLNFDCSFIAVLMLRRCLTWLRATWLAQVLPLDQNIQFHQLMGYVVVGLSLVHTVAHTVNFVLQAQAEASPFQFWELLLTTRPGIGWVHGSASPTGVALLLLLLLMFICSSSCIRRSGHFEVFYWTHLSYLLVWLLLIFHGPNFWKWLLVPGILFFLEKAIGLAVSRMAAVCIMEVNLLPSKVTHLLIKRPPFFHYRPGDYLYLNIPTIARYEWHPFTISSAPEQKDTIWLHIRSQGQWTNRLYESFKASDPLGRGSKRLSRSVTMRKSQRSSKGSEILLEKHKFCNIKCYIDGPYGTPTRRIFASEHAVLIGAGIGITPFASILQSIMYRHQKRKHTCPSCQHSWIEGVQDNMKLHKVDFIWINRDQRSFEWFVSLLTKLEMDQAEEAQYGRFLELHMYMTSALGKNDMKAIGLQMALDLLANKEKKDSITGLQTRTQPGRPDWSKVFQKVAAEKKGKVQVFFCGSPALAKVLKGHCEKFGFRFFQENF

SMILES | composite z-score [1] | z-score [2] | z-score [3] | z-score [4] | z-score [5] | composite z-score [6] | composite z-score [7] | composite z-score (Torsin-1A (Homo sapiens) [8]) | composite z-score (Torsin-1A (Homo sapiens) [9]) | composite z-score [10] | z-score [11] | composite z-score [12] | z-score [13] | z-score [14] | z-score [15] | z-score [16] | z-score [17] | z-score [18] | z-score [19] | z-score [20]
O[C@@H](Cc1ccccc1)[C@@H](/C=C/C1CC1)NCc1cccc(Cl)c1 | -1.11 | -3.2 (inactive) | -0.852 (inactive) | 4.76 (inactive) | -0.426 (inactive) | -1 | -0.21 | -1.12 | -0.447 | -1 | -1.12 (inactive) | -0.0295 | 1.27 (inactive) | 1.03 (inactive) | 0.972 (inactive) | 0.721 (inactive) | 0.528 | -0.115 (inactive) | -0.302 (inactive) | -2.08
CC1CC/C=C\[C@H]2OC34C=CCN(c5ccc6ccccc6c5)C(=O)[C@H]3N(CCO)C(=O)[C@@H]4C2C(=O)O1 (stereo not given in full) | 0.451 | -0.929 (inactive) | 0.282 (inactive) | -0.35 (inactive) | 0.289 (inactive) | -0.818 | 0.0301 | -1.34 | 0.652 | 0.0032 | -0.0648 (inactive) | 0.552 | 3.56 (inactive) | 0.531 (inactive) | 0.15 (inactive) | 0.357 (inactive) | 0.21 | 1.43 (inactive) | 1.04 (inactive) | 2.4
O=C(NC1CC1)[C@@H]1c2ccccc2C(=O)N(C2Cc3ccccc3C2)[C@H]1c1ccc(CO)cc1 | 0.336 | 0.192 (inactive) | -0.994 (inactive) | 0.854 (inactive) | -0.987 (inactive) | -0.286 | 0.116 | 0.795 | 1.28 | 1.05 | 0.412 (inactive) | -0.0377 | 2.06 (inactive) | 0.208 (inactive) | 0.531 (inactive) | -0.112 (inactive) | -0.153 | 0.0375 (inactive) | 0.108 (inactive) | -0.717
C=CCN1C(=O)[C@]2(Cc3ccccc3)N=C(c3ccc(OCCCO)cc3)O[C@@H]2c2ccccc21 | 0.611 | -3.85 (inactive) | 0.000807 (inactive) | 2.97 (inactive) | -1.79 (inactive) | 0.752 | 0.13 | 0.443 | 0.842 | 1.79 | 0.567 (inactive) | 0.43 | 33.1 (active) | 30.1 (active) | 2.14 (inactive) | 10.2 (active) | -0.204 | -1.78 (inactive) | 0.46 (inactive) | 1.07
O=C1OCC=C[C@H]2OC34C=CCN(Cn5nnc6ccccc65)C(=O)[C@H]3N(CCCCCO)C(=O)[C@@H]4[C@@H]12 (stereo not given in full) | 0.238 | -0.17 (inactive) | -1.03 (inactive) | -0.623 (inactive) | -0.29 (inactive) | -0.573 | -0.348 | -0.884 | -1.08 | -0.502 | 0.911 (inactive) | -0.418 | 0.896 (inactive) | 0.212 (inactive) | 1.11 (inactive) | 0.383 (inactive) | -0.433 | 1.95 (inactive) | 0.223 (inactive) | 1.32
CCOC(=O)C[C@H]1[C@H](OC(=O)c2ccc(-c3ccccc3)cc2)[C@@H](NC(=O)c2ccccc2)c2cc(OCCCO)ccc2N1C(=O)Cc1ccc(OC)cc1 | 0.0137 | 0.0974 (inactive) | -0.962 (inactive) | 0.0035 (inactive) | -0.701 (inactive) | -0.238 | 0.0001 | -0.0369 | -0.456 | 0.0151 | 0.118 (inactive) | -0.0601 | 1.93 (inactive) | 0.442 (inactive) | -0.113 (inactive) | 0.41 (inactive) | -0.0916 | 1.31 (inactive) | -0.847 (inactive) | 2.5
CC(c1ccccc1)C(O)C1C=CC2C(=O)N(c3ccccc3)C(=O)C2N1Nc1ccccc1 (stereo not given) | 0.821 | -3.13 (inactive) | -0.626 (inactive) | 0.246 (inactive) | 0.379 (inactive) | 1.67 | 0.0906 | 0.524 | 1.07 | 0.843 | -1.08 (inactive) | 1.05 | 4.6 (inactive) | 0.386 (inactive) | 2.47 (inactive) | -1.35 (inactive) | 1.95 | -3.18 (inactive) | -4.79 (inactive) | -5.54
COC(=O)[C@@]1(Cc2ccc(F)cc2)[C@H]2c3cc(C(=O)N(C)C)n(Cc4ccc(C)o4)c3C[C@H]2CN1C(=O)c1ccccc1 | 0.798 | -2.07 (inactive) | -0.927 (inactive) | 0.387 (inactive) | -0.554 (inactive) | -0.649 | 1.7 | 4.51 | 4.51 | -0.81 | -0.92 (inactive) | 2.34 | 5.03 (inactive) | 1.73 (inactive) | 0.951 (inactive) | 1.3 (inactive) | -0.239 | 0.455 (inactive) | 0.056 (inactive) | 0.604
CO[C@H]1O[C@H](CO)[C@@H](OC(=O)Nc2ccccc2)[C@@H]2OC(=O)[C@@H](Cc3ccc4ccccc4c3)C/C=C/C[C@H](Cc3ccc4ccccc4c3)C(=O)O[C@@H]12 | 0.49 | -3.61 (inactive) | -1.4 (inactive) | 0.502 (inactive) | -0.757 (inactive) | 0.31 | -0.0494 | 0.643 | 1.87 | 0.662 | 2.85 (inactive) | 0.0167 | 2.71 (inactive) | -0.0552 (inactive) | -1.94 (inactive) | -1.83 (inactive) | 0.77 | 0.829 (inactive) | 0.884 (inactive) | -0.542
O=C1C2C=CC(C(O)c3ccc(-c4ccccc4)s3)N(Nc3ccccc3)C2C(=O)N1c1ccccc1 (stereo not given) | 0.155 | -0.514 (inactive) | -1.25 (inactive) | 0.0569 (inactive) | 0.117 (inactive) | 0.908 | 0.0183 | -0.499 | 1.21 | 0.0134 | -0.517 (inactive) | 0.591 | 8.45 (active) | 2.11 (inactive) | 0.214 (inactive) | 1.1 (inactive) | -0.505 | -0.986 (inactive) | -3.23 (inactive) | -0.493
